VACV mCherry inh: vaccinia inhibition (mCherry reporter); Potency, µM (top dose mostly 36.5 µM), for inactives: at the highest dose activity change, negative = inhibition, hits mostly inhibitors; AID 720579; Vaccinia virus mCherry reporter infection, fluorescence; 310,000 tested, 0.63% active; calls by dose curve; tested in A549 cells; further: nearly all actives have a fitted effect of over 35% in size
HCV inhibitor: inhibitors of hepatitis C virus infection | Huh7.5.1 HCVcc-Cre infection, luciferase reporter, 44 h | Potency, µM (top dose mostly 41.8 µM), inactives show at the top dose activity change, negative = inhibition, usual class: inhibitors | 340,000 tested, 3.4% active; active means well fitted inhibition curve with a large enough effect; inconclusive means small, poorly fitted or top-dose-only effect, or another doubt; inactive means no such curve, though single readings can be large or run the other way
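Cells seeded at 1,000/well and cultured 4 h, then compounds added followed by HCVcc-Cre virus (~0.5 moi). After 44 h further culture, luciferase substrate was added, plates held 15 min at room temperature, and luminescence read for 15 sec.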
Vaccinia Venus: vaccinia inhibition (Venus reporter) | Vaccinia virus Venus reporter expression, fluorescence | Potency, µM (doses to about 36.5 µM), for the others: at the top dose activity change, negative = inhibition, usual class: inhibitors | 330,000 tested, 0.46% active; calls by dose curve; tested in A549 cells; further: nearly all actives have a fitted effect of over 30% in size
An asterisk follows results filed as active; i = inactive; ? = inconclusive; / = no result given; [ ] = remark or other dose. The list is not random: actives were taken first. Their share in the collection is about 3.3%. On the % scale 0 is the no-effect control and ±100 the full control effect; potency means the concentration at half of the fitted maximal effect.

SMILES | VACV mCherry inh | HCV inhibitor | Vaccinia Venus
Cc1ccc(-c2ccc(=O)n(C(C)C(=O)Nc3ccccc3Cl)n2)cc1C (stereo not drawn) | -6.7% | / | -6.0%
O=C(Nc1ccc2oc(-c3ccccc3Cl)nc2c1)c1cncc(Br)c1 | / | 17.8µM* | /
COCCn1c(C)cc(O)c(C(c2ccc(OC)cc2)N2CCCCC2)c1=O (stereo not drawn) | -1.3% | / | -4.4%
CCOC(=O)c1cccc(NC(=O)/C=C/c2ccc3c(c2)OCO3)c1 | -23.2% | 12.6µM* | ?
COc1ccc(-c2noc(CSCC(=O)Nc3cccc(C(F)(F)F)c3)n2)cc1OC | i | / | -8.6%
Cc1nc([N+](=O)[O-])cn1CC(O)c1ccc2c(c1)OCCCO2 (stereo not drawn) | -4.8% | / | -8.8%
COc1ccccc1C=NNC(=O)NN=Cc1ccccc1OC | ? | ? | -4.6%
Cc1cc(C)c(C)c(S(=O)(=O)Nc2ccc3cn[nH]c3c2)c1C | / | 12.6µM* | /
Cc1cc(NC(=O)CSc2nc(C(C)C)nc3ccccc23)no1 | / | 12.6µM* | /
COc1ccccc1C(=O)N[C@@H]1c2ccccc2C2(CCN(C(=O)c3ccnn3C)CC2)[C@H]1OC | -12.4% | / | 7.0%
Cc1nc(SCc2ccc(F)cc2)c2oc3ccccc3c2n1 | -3.6% | 9.4% | -7.1%
N#Cc1c(N(CCO)CCO)nc(N)c2c(N)nc3c(c12)CC(=O)N3CC1CCCO1 (stereo not drawn) | / | 19.3% | /
O=C(COc1ccccc1Br)Nc1ccc2c(c1)OCCCO2 | i | -17.6% | -0.9%
CCOc1ccccc1/C=N/NC(=O)c1c(C)nc2ccc(Br)cn12 | / | -22.4% | /
CCN1CCN(Cc2ccc(NC(=O)c3ccc(C)c(/C=C/c4cnc(Nc5cc(N6CCNCC6)nc(C)n5)cn4)c3)cc2C(F)(F)F)CC1 | ? | ? | 8.91µM*
O=C(N[C@@H]1C/C=C\C[C@@H](CC(=O)N(CCO)Cc2ccccc2)C(=O)NCCOC1=O)OCC1c2ccccc2-c2ccccc21 | -1.3% | -22.8% | -20.9%
CC(c1ccccc1)n1c(-c2cccs2)nc2c(c(=O)c3ccccc3n2C)c1=O (stereo not drawn) | -1.3% | 14.1µM* | -10.5%
O=c1[nH]nc(-c2ccc(NCCO)c([N+](=O)[O-])c2)c2ccccc12 | i | 12.2% | -12.5%
COc1cc(=O)n2c(c1C(=O)NC(C)c1ccco1)CCN(C(=O)c1cc(C)cc(C)c1)CC2 (stereo not drawn) | -15.9% | / | -12.3%
CC1CCCN(CCCNC(=O)c2ccc(NC(=O)C3=CSCCO3)cc2)C1 (stereo not drawn) | / | 7.5% | /
Cc1csc(N/N=C/c2ccccc2F)n1 | ? | ? | -6.8%
COc1ccc(N2CCN(c3cc(C)nc4ccc(OC)cc34)CC2)cc1 | -29.2% | 6.31µM* | -20.8%
COC(=O)CCCCCN1C(=O)/C(=C\c2ccncc2)SC1=S | / | 7.4% | /
C[C@H](O)[C@@H]1C(=O)N2CCc3c([nH]c4ccccc34)[C@@H]2C[C@@H]1N(C)C(=O)Nc1ccccc1 | ? | / | -27.3%
CCN(CC)S(=O)(=O)c1c(OC)cc(C)c(Cl)c1C | / | -8.8% | /
SMILES | VACV mCherry inh | HCV inhibitor | Vaccinia Venus
O=C(CCCn1c(=O)[nH]c2ccccc2c1=O)NCCSCc1ccccc1 | -17.0% | -22.1% | -11.0%
COc1ccc(-n2c(C)nc3cc(C(=O)NC4CCCCCC4)ccc32)cc1 | -11.8% | / | -11.0%
CCOC(=O)C1(C)CCCN(C(=O)c2ccc(C#N)cc2)C1 (stereo not drawn) | 6.7% | / | 2.0%
CCN1C(=O)[C@@H]2[C@@H](c3ccc(-c4ccc(OC)cc4)cc3)N3CCCC[C@@]3(C(=O)OC)[C@@H]2C1=O | -15.0% | 3.16µM* | -12.8%
CCC(=O)c1ccc(OCC(=O)Nc2cccc(S(=O)(=O)N(C)c3ccccc3)c2)cc1 | / | 11.2µM* | /
Cc1cc(N2CCN(c3cccc(C)c3C)CC2)n2cnnc2n1 | -21.0% | / | -24.6%
CCN1/C(=C\c2ccc3cc(C)ccc3[n+]2CC)Sc2cc(C)c(C)cc21 | / | 2.82µM* | /
CCCCCc1cc(=O)oc2c(C(CCN3CCCC(C)C3)c3ccc4c(c3)OCO4)c(OC)cc(OC)c12 (stereo not drawn) | -15.0% | ? | ?
CCN(CC)c1ccc(C=Nc2ccccc2)c(O)c1 | / | -5.9% | 14.8%
CCS(=O)(=O)c1ccc2oc(SCC(=O)NCc3ccccc3)nc2c1 | 0.9% | 18.8% | -0.7%
C[C@@H]1CCCCO[C@H](CN(C)Cc2ccc(C(F)(F)F)cc2)[C@H](C)CN([C@@H](C)CO)C(=O)c2cc(NC(=O)Cc3ccccc3)ccc2O1 | ? | / | 11.2µM*
O=C(Nc1cccc(-c2cccc(Cl)c2)c1)C1CCN(Cc2ccc(CO)o2)CC1 | ? | 10µM* | -18.6%
CCCn1c2c(c(O)c(C(=O)NC)c1=O)CCCC2 | / | ? | -3.7%
O=C(c1cc(Br)ccc1O)N(Cc1ccco1)Cc1cccs1 | -5.5% | / | -15.2%
COCCNC(=O)C1(C)CCCN(Cc2ccc(-c3ccccc3)o2)C1 (stereo not drawn) | ? | / | -7.4%
COC(=O)C1C(O)=C(C(C)=Nc2cccc3ccccc23)C(=O)CC1(C)C (stereo not drawn) | / | 9.3% | /
Cc1cccc(Nc2nc(N)nc(CCl)n2)c1 | ? | 3.16µM* | ?
COC(=O)c1[nH]c2cc(OC)ccc2c1NC(=O)c1ccc2c(c1)OCO2 | / | 2.51µM* | /
O=S(=O)(c1ccc(O)cc1)c1ccc(O)cc1 | / | 0.0% | /
COc1cc(SC)ccc1C(=O)N1CCN(c2ccccc2)CC1 | -14.0% | -21.0% | -16.6%
Cc1ncc2c(c1CNC(=O)c1ccc3c(c1)OCO3)CCN(C(=O)c1coc3c1C(=O)CCC3)C2 | -7.0% | / | 2.2%
Cc1ccnc(NC(=O)c2ccc3c(c2)NC(=O)C(C)S3)c1 (stereo not drawn) | / | -20.8% | /
Cc1ccc(-c2cc(C(F)(F)F)n3ncc(-c4ccc(Cl)cc4)c3n2)cc1 | -2.7% | / | -1.9%
Cc1ccc(C(=O)NCc2cccnc2)o1 | / | 6.4% | /
Cc1ccc(Cl)cc1Nc1nn2c(=O)c3ccc(C(=O)NC4CCCCC4)cc3nc2s1 | -2.6% | / | 1.7%
SMILES | VACV mCherry inh | HCV inhibitor | Vaccinia Venus
COc1cccc(NC(=O)CCSc2nc(-c3ccco3)cc(C(F)(F)F)n2)c1 | -14.7% | / | -10.0%
CCCS(=O)(=O)c1nc(S(=O)(=O)c2ccc(C)cc2)c(NCc2ccccc2)s1 | i | / | -10.0%
Cc1cccc2sc(NNC(=O)c3ccc(S(=O)(=O)N4CCCC(C)C4)cc3)nc12 (stereo not drawn) | ? | 2.82µM* | ?
CN(c1ccccc1)S(=O)(=O)c1ccc(C(=O)NCc2ccc(F)cc2)cc1 | / | -20.2% | /
Cc1cccc(Cc2c(C)nc3nc(SCC(=O)NCc4ccc(F)cc4)nn3c2C)c1 | -29.2% | / | -27.8%
COc1ccccc1N1CCN(C(=O)c2cc3c(C)nc4ccccc4c3o2)CC1 | ? | 6.31µM* | ?
O=C(COc1ccc2c(-c3ccccc3)cc(=O)oc2c1)NCc1ccccn1 | 4.2% | 11.7% | -7.5%
O=C(CCN1CCc2ccccc21)c1ccc2c(c1)OCCO2 | -8.5% | ? | -3.7%
COc1ccc(C)cc1NC(=O)CSc1ccc(-c2sc(C)nc2C)nn1 | i | 10µM* | -20.1%
O=C1CC[C@]2(O)C3Cc4ccc(O)c5c4C2(CCN3CC2CC2)C1O5 (stereo partly drawn) | -15.7% | / | -4.2%
CCOC(=O)c1ccc(N=c2sc(C(=O)OC)cc(=O)n2-c2ccc(C(=O)OCC)cc2)cc1 | i | 10µM* | -12.1%
COCCNC(=O)/C(C#N)=C/c1cccc(/C=C(\C#N)C(=O)NCCOC)c1 | -6.2% | 10µM* | 0.6%
